A selection: hits, their analogues and other compounds. The true share with any hit is near 12%.
USP30 block: human USP30 deubiquitinase inhibition | purified USP30, Ub-rhodamine cleavage fluorescence | inhibition, % at 25 µM | actives 5.3% (n = 47,000) | AID 1645860
USP17 inh: blocks human USP17 ubiquitin-rhodamine cleavage. actives 6.5% (n = 47,000). purified USP17, Ub-rhodamine cleavage fluorescence, 3 h. inhibition, % at 50 µM. A8MUK1
Target sequence (A8MUK1 whole entry, looked up): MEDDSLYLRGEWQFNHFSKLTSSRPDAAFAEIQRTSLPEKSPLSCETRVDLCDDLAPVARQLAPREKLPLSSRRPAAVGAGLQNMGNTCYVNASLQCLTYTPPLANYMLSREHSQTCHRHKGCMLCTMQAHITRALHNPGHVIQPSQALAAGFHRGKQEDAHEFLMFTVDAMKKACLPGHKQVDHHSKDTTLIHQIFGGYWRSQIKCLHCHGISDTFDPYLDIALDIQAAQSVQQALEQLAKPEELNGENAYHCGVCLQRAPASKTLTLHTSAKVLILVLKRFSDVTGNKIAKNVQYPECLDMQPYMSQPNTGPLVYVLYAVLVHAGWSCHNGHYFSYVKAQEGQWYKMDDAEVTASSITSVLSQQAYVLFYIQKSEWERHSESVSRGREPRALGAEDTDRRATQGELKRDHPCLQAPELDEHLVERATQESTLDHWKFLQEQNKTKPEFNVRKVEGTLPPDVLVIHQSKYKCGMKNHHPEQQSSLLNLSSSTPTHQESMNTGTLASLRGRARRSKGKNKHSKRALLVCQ
USP8 inh: human USP8 deubiquitinase inhibition | inhibition, % at 20 µM | AID 1645853 | purified USP8, Ub-rhodamine cleavage fluorescence, 30 min | P40818 | actives 4.2% (n = 47,000)
An asterisk follows results filed as active; x = no result shown. Cut-off read from the data, not from the text of the source: active = inhibition above about 30%; inactive = the rest.

SMILES | USP30 block | USP17 inh | USP8 inh
CC1CCN([C@H]2CS(=O)(=O)C[C@@H]2S(=O)(=O)c2ccccc2)CC1 | 22 | 11 | -2
O=C(CCCC(=O)N(c1ccc2c(c1)OCCO2)C(C(=O)NC1CCCCC1)c1ccc(F)cc1)Nc1ccccn1 (stereo unspecified) | 45* | 34* | 58*
CC(=O)NCCC(=O)N(c1ccc(Oc2ccccc2)cc1)c1nc2ccccc2s1 | -12 | 7 | 3
Cc1c(CC(=O)N[C@H](CCCNC(N)=O)C(=O)O)c(=O)oc2c(C)c(O)ccc12 | 20 | 10 | -4
COc1ccc(-c2noc(CC(=O)N(C)c3ccccc3C)n2)cc1 | x | -5 | 6
CCCN1CCN(C(=O)c2cn3ccnc(-c4ccc(F)cc4)c3n2)CC1 | -3 | -5 | 1
FC(F)(F)c1cccc(-c2nc(-c3ccccn3)no2)c1 | 10 | 3 | 0
CN1C(=O)CO[C@H](c2ccc(NC(=O)c3cccc(C#N)c3)cc2)[C@H]1CO | 10 | 19 | 4
O=C(Cn1c(=O)n(CCc2ccccc2)c(=O)c2cccnc21)Nc1ccccc1C(F)(F)F | -2 | 0 | 0
O=S1(=O)NC(=NCCc2ccc(Cl)cc2)c2ccccc21 | 29 | 35* | 15
O=S(=O)(c1ccccc1)N1CCN2C[C@@H](CO)[C@H](c3ccccc3)[C@H]2C1 | 20 | 11 | -2
O=C(c1ccco1)N1CCCC1c1nc(-c2ccccc2)n[nH]1 (stereo unspecified) | 15 | 4 | 10
O=C(CCCc1c[nH]c2ccccc12)N1CCN(S(=O)(=O)c2ccc(F)cc2)CC1 | 41* | 11 | 5
COc1ccc(/C=C/c2cc(OC)cc(=O)o2)cc1 | 32* | 30* | 5
Cn1nc(-c2nc(Cc3ccccc3)no2)c2c1CCN(C(=O)C1CCC1)C2 | -8 | -16 | -18
Cc1ccc(C)c(Cn2nnc3c(=O)[nH]c(C4CCN(C(=O)C5CCCC5)CC4)nc32)c1 | 15 | 2 | 10
CCOC(=O)c1sc(NC(=O)c2cc(-c3ccc(OC)cc3)nc3ccccc23)nc1C | -66 | -2 | -4
Cc1ccc(N(C)C(=O)c2cccn2Cc2noc(C3CC3)n2)cc1 | -14 | 2 | 2
CCOC(=O)C(C)Sc1nnc(NC(=O)CC23CC4CC(CC(C4)C2)C3)s1 (stereo unspecified) | 5 | -4 | 5
O=C(NCc1ccc2c(c1)OCO2)c1ccccc1OCc1ccc(F)cc1 | 31* | 33* | 16
Oc1cc(OCCN2CCOCC2)ccc1-c1[nH]ncc1-c1ccc(Br)cc1 | -70 | x | 76*
O=C(c1cc(-c2ccc(Cl)cc2)n[nH]1)N1CCN(C(=O)c2ccco2)CC1 | 10 | 70* | -4
Cc1ccc(CNC(=O)C2CCN(C3=NS(=O)(=O)c4ccccc43)CC2)cc1 | -61 | -16 | 0
COc1cccc(CNC(=O)CCc2nc3sc4c(c3c(=O)[nH]2)CCCCC4)c1 | -26 | -12 | 4
COc1cc(-n2c(=O)c3ccccc3n(CC(=O)NCCc3ccccc3)c2=O)cc(OC)c1OC | 35* | 17 | 26
SMILES | USP30 block | USP17 inh | USP8 inh
CC1Cn2cc(C(=O)N3CCCc4ccccc43)c(=O)c3c(Cl)ccc(c32)O1 (stereo unspecified) | 0 | -9 | 3
O=C(NCc1cc(=O)n2c(n1)CNCCC2)C1CC1 | -44 | -19 | -36
Cc1ccc(-c2nnc(Cn3c(SCC(=O)O)nc4ccccc43)o2)cc1 | -40 | 0 | -3
O=C(CSc1nnc(Cc2ccccc2)o1)N1CCc2ccccc21 | 11 | 42* | 2
CCOc1ccccc1NC(=O)c1cn2c(n1)CCCC2 | -24 | -4 | 0
COC(=O)c1sccc1OCC(=O)c1sc(-c2ccccc2)nc1C | 12 | 4 | 13
CC1(c2ccccc2F)NC(=O)c2ccccc2N1 (stereo unspecified) | -9 | 17 | 26
O=c1cc(CN2CCCC2)nc(-c2ccccc2)[nH]1 | -318 | -47 | -21
CC1CCc2c(sc3nc(CCC(=O)NCc4ccc5c(c4)OCO5)[nH]c(=O)c23)C1 (stereo unspecified) | -54 | -5 | 45*
CN1CCC2(CCC1=O)CNC(=O)c1ccccc1O2 (stereo unspecified) | -4 | -4 | 5
Cc1ccc(NS(=O)(=O)c2cc3c4c(c2)CC(=O)N4CCC3)cc1C | 13 | 4 | 19
O=C(Nc1ccc(OC(F)(F)F)cc1)Nc1ccc(-n2ccc(C(F)(F)F)n2)cc1 | 5 | 2 | 3
CS(=O)(=O)c1ccc(-c2nnc(NC(=O)c3ccco3)o2)cc1 | 10 | 6 | -2
Cc1cc(-c2cnc(C)nc2-c2cccs2)on1 | 22 | 8 | 2
Cc1cc(-c2cnc(NC3CCCC3)nc2[C@H]2CCCO2)on1 | x | -7 | -1
COc1cccc([C@@H]2c3c(C)nn(C)c3NC(=O)[C@H]2NC(=O)c2ccc(Cl)cc2)c1 | 4 | 11 | 21
O=C(Cc1noc(-c2ccc(F)cc2)n1)Nc1ccccc1 | -198 | -28 | -19
COCCn1ccc2ccn(Cc3nc(-c4cccnc4)no3)c(=O)c21 | -170 | 26 | 56*
CC(C)CNC(=O)c1cc(=O)[nH]c2ccc(S(=O)(=O)Nc3ccc(F)cc3)cc12 | 25 | 36* | 4
O=C(CCCCCn1c(=O)[nH]c2ccccc2c1=O)NCc1ccccc1Cl | 48* | 25 | 28
C=C1C(=O)[C@H](OC(C)=O)/C=C(/C)[C@H](O)[C@H](O)[C@@H]2[C@@H]1CC2(C)C | 5 | -6 | -7
Cc1ccccc1CN1CCCn2c1nc1ccccc1c2=O | 25 | 9 | 2
Cc1ccc(S(=O)(=O)NCCc2nc(-c3ccccc3Cl)no2)cc1 | -5 | 2 | 1
O=C(NC1CCCCC1)c1cc(-c2cccnc2)n(-c2ccccc2)n1 | 0 | -4 | -12
COc1cccc(N2CC(=O)Nc3c(oc4nc(-c5ccccc5)cc(C)c34)C2=O)c1 | 37* | 3 | 32*
SMILES | USP30 block | USP17 inh | USP8 inh
COc1cccc(-c2cn3c(-c4ccccc4)c(-c4ccccc4)nc3n2-c2cccc(Cl)c2)c1 | 6 | 28 | 81*
Cc1c(Cl)cccc1NC(=O)c1ccc(N2CCCC2)nn1 | 61* | 56* | -17
O=C(Nc1ccc(F)cc1)N1Cc2cccn2-c2ccccc21 | -3 | 0 | 8
CN1CCCc2cc(C(=O)NCc3cccnc3)sc21 | -58 | -20 | -9
Cc1ccc(S(=O)(=O)N2CCOCC2)cc1NC(=O)C(c1ccccc1)c1ccccc1 | 25 | -11 | -142
Cc1ccc(C2CC(=O)c3cnc(NC(=O)c4ccc(Cl)cc4)nc3C2)cc1 (stereo unspecified) | 43* | 16 | 10
Cn1nccc1-c1cnc(CC2CCN(S(C)(=O)=O)CC2)cn1 | -45 | 5 | 4
COc1ccc(NC(=O)Cn2cc(OC)c(=O)cc2CSc2ccc(C)cc2)cc1 | 1 | -11 | -13
COC1=CC(=O)c2c(O)c(C)c(CC(C)=O)c(O)c2C1=O | -98 | 64* | 28
O=C(CCc1nnc2n(Cc3ccccc3)c(=O)c3ccccc3n12)NCC1CCCO1 (stereo unspecified) | 30* | 11 | 1

Screens from PubChem BioAssay.
